Compound activity from PubChem.
In the library only some 1.8% were active in any assay of this set; here they are far more common.
ERp5 inh: ERp5 (human) disulfide isomerase inhibition; ERp5 insulin aggregation, absorbance 650 nm, 90 min; Q15084; inhibition, % at 9.99 µM; AID 651711; actives 0.05% (n = 350,000);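 active means mean replicate inhibition above about 25%, with every replicate also reaching it, limit read from the data, passing the limit was not always enough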
DENV2 CPE: protects cells from dengue virus 2 cytopathic effect; actives 1.7% (n = 350,000); DENV2-infected cells, cytopathic effect rescue, plate reader; CPE inhibition, % at 9.99 µM; in the data active means CPE inhibition above about 20%, passing the limit was not always enough; tested in BHK-21 cells;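 further: 0% = median of neutral control wells and 100% = median of positive control wells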
MLL AF4-AF9 inh: MLL-AF4/AF9 protein interaction inhibition. actives 0.47% (n = 350,000). AlphaScreen, biotin-AF4 peptide binding to FLAG-AF9. inhibition, % at 10 µM. AID 651704. P42568;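 active means every replicate reaching a set inhibition limit, whatever the replicate mean, cut at about 25% in these data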;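 further: 0% = plate neutral control median and 100% = total signal loss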
Target sequence (P42568 whole entry, looked up): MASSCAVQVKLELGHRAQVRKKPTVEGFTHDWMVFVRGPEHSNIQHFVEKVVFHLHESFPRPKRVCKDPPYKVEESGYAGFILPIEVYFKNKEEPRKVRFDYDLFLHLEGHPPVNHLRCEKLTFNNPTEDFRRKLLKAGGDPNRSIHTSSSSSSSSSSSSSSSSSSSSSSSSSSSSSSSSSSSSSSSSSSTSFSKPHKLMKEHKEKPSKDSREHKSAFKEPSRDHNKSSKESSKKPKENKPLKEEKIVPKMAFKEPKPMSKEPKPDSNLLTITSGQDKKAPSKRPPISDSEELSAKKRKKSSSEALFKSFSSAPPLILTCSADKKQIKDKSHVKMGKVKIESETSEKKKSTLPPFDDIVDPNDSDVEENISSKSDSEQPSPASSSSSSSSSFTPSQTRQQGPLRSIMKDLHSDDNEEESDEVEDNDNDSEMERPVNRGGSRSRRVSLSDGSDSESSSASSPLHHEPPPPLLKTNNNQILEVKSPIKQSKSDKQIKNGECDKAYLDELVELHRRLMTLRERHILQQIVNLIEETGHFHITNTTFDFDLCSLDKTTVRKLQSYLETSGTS
ERAP1 HTS inh: blocks human ERAP1 aminopeptidase activity; actives 0.15% (n = 340,000); inhibition, % at 10.7 µM; recombinant ERAP1, Leu-AMC fluorescence, 60 min;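 active means mean replicate inhibition of at least 30%, or all replicates individually reaching that 30% level; inactive means mean below 30% and not every replicate reaching it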;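 further: 0% = neutral control wells and 100% = L-leucinethiol positive control wells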
PDI inh: inhibitors of human protein disulfide isomerase | P07237 | inhibition, % at 10 µM | PDI insulin aggregation turbidity, A650, 90 min | actives 0.052% (n = 350,000);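 active means mean inhibition across replicates of 30% or more, whatever share of single replicates reach that level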
* hit, by the source's call; nt = no result given.

SMILES	ERp5 inh	DENV2 CPE	MLL AF4-AF9 inh	ERAP1 HTS inh	PDI inh
CN1C(=O)c2cc(NC(=O)C3CCCC3)ccc2OC[C@H]2O[C@@H](CC(=O)NCC3CC3)CC[C@H]21	0	-2	0	-1	nt
C[C@@H]1CN([C@@H](C)CO)C(=O)c2cc(NC(=O)CCCN(C)C)ccc2O[C@@H](C)CCCCO[C@H]1CN(C)S(=O)(=O)c1ccccc1	-1	15	2	-2	nt
CC(C)NC(=O)Nc1ccc2c(c1)C(=O)N(C)[C@H]1CC[C@@H](CC(=O)NCC3CCCCC3)O[C@H]1CO2	5	35*	0	6	nt
CCCC#Cc1ccc([C@H]2[C@@H](CO)N(S(C)(=O)=O)[C@H]2C#N)cc1	1	-3	-1	1	nt
COCC(=O)N1CC2(C1)[C@@H](c1ccccc1)[C@@H](CO)N2C(=O)c1ccncc1	-1	30*	-2	-6	nt
O=S(=O)(c1ccccc1)[C@@]1(c2ccccc2)C[C@@H]2ON=C(c3cccc(Br)c3)[C@@H]2C1	5	nt	-3	4	-3
CN1c2ccc(-c3ccccc3)cc2[C@@H]2[C@@H](CCN2C(=O)c2ccc3c(c2)OCO3)[C@@H]1CO	-1	-14	0	2	nt
Cc1nc2cc(NC(=O)Nc3cccc([N+](=O)[O-])c3)ccc2n1C	-2	35*	-1	-1	-6
O=C(NCC1CCCCC1)c1cccnc1Cl	-6	12	-4	4	9
C[C@@H]1CCCCO[C@@H](CN(C)Cc2ccccc2)[C@@H](C)CN([C@@H](C)CO)C(=O)c2cc(NC(=O)Nc3ccccc3)ccc2O1	3	-5	10	-1	nt
CCCCn1c(N)c(N(CC)C(=O)c2cc(C)cc(C)c2)c(=O)[nH]c1=O	2	35*	0	0	18
COc1ccc(-c2nnc3ccc(SCC(=O)N4CCCCC4)nn23)cc1OC	-4	30*	-5	2	7
C[C@@H]1CN([C@@H](C)CO)C(=O)Cc2cc(NC(=O)CCCCCC(=O)Nc3ccccc3N)ccc2O[C@@H]1CN(C)S(=O)(=O)c1ccc(F)cc1	8	3	1	-1	nt
C[C@@H]1CCCCO[C@H](CN(C)Cc2ccc3c(c2)OCO3)[C@@H](C)CN([C@H](C)CO)C(=O)c2cc(NC(=O)Nc3ccc(F)cc3)ccc2O1	5	-1	1	-2	nt
CO[C@@H]1CN(C)C(=O)c2cc(NS(=O)(=O)c3cccc(Cl)c3)ccc2OC[C@@H](C)NC[C@H]1C	5	-5	-7	-2	nt
COc1ccc(-c2cc3nc(-c4ccccc4)cc(N4CCN(C(=O)c5ccsc5)CC4)n3n2)cc1	6	63*	-2	0	3
O=C(Cc1ccncc1)Nc1ccc2c(c1)[C@@H]1C[C@H](CC(=O)N3CCc4ccccc4C3)O[C@@H](CO)[C@@H]1O2	-3	10	10	0	nt
Cc1cc2c3c(c1)C1(C(=O)N3C(C)(C)CC2C)C(C#N)=C(N)Oc2n[nH]c(C)c21 (stereo unspecified)	nt	nt	nt	nt	38*
CC(C)NC(=O)N1CC(=O)N2[C@H](CO)[C@H](c3ccc(C#CCN(C)C)cc3)[C@@H]2C1	-3	23*	-1	-5	nt
C[C@@H]1CN([C@@H](C)CO)C(=O)c2cccc(NC(=O)C3CCOCC3)c2O[C@@H]1CN(C)Cc1ccc(C(=O)Nc2ccccc2N)cc1	2	12	10	2	nt
COC(=O)N1C(=O)[C@](c2ccc(Cl)cc2)(C(C)C)N1C(=O)OC	-2	50*	0	nt	4
CCC(=O)Nc1ccc2c(c1)C(=O)N(C)C[C@@H](OC)[C@@H](C)CN(CCc1ccccc1)[C@H](C)CO2	6	4	3	-1	nt
C/C=C/c1ccc2c(c1)O[C@H](CN(C)C(C)=O)[C@H](C)CN([C@@H](C)CO)S2(=O)=O	-4	45*	-3	1	nt
COc1ccccc1C(=O)Nc1ccc2c(c1)CN(Cc1cnc(C)s1)CC2	8	33*	0	0	3
Cc1ccc(S(=O)(=O)Nc2ccc3c(c2)C(=O)N([C@H](C)CO)C[C@@H](C)[C@@H](CN(C)C(=O)Nc2ccc4c(c2)OCO4)OCCCC[C@H](C)O3)cc1	nt	-3	0	0	nt
SMILES	ERp5 inh	DENV2 CPE	MLL AF4-AF9 inh	ERAP1 HTS inh	PDI inh
Cc1cccc(S(=O)(=O)N[C@@H]2CC[C@H](CCNC(=O)c3cnccn3)O[C@@H]2CO)c1	-4	-3	-1	-2	nt
CCOC(=O)NCc1ccc2[nH]c(C)cc2c1	-3	1	-3	3	nt
O=C(O)CCNc1ccc(NCCC(=O)O)c2c1C(=O)c1ccccc1C2=O	-2	-3	32*	4	3
CCn1nc(NC(=O)C(C)C)c2cc3cccc(C)c3nc21	-2	-5	-11	1	5
COCC(=O)N1CC2(C1)[C@H](c1ccc(-c3cccc(C)c3)cc1)[C@H](CO)N2C(=O)C1CC1	-3	49*	-8	1	nt
C[C@H]1CN([C@@H](C)CO)C(=O)c2cccc(NC(=O)CCCCCC(=O)Nc3ccccc3N)c2O[C@H]1CN(C)C	2	-6	-31	3	nt
O=C(N1CCOCC1)[C@]1(CCS(=O)(=O)c2ccccc2)N=C(c2ccc(OCCCO)cc2)O[C@@H]1c1ccccc1	1	23*	8	-3	nt
CO[C@@H]1CN(C)C(=O)c2ccc(NC(=O)NC(C)C)cc2OC[C@H](C)N(C(=O)CC2CC2)C[C@H]1C	1	32*	-3	-7	nt
CS(=O)(=O)N1CCCCN2[C@H](C1)[C@@H](c1ccc(C#Cc3ccccn3)cc1)[C@@H]2CO	2	-3	-8	0	nt
O=S(=O)(c1ccccc1F)N1CCCCN2[C@H](CO)[C@H](c3ccc(-c4ccccc4)cc3)[C@H]2C1	-4	34*	3	0	nt
C[C@@H]1CN([C@@H](C)CO)C(=O)c2cc(NS(=O)(=O)c3ccc(F)cc3)ccc2O[C@@H]1CN(C)C(=O)Nc1ccccc1	12	36*	0	-4	nt
CO[C@H]1CN(C)C(=O)c2cc(NS(C)(=O)=O)ccc2OC[C@H](C)N(C(=O)c2ccc3c(c2)OCO3)C[C@@H]1C	-1	42*	0	3	nt
C/C=C/c1ccc([C@@H]2[C@@H](CO)N(C(C)=O)C23CN(C(=O)c2ccncc2)C3)cc1	-5	25*	-1	0	nt
C[C@@H]1CN([C@@H](C)CO)C(=O)c2cc(NC(=O)CCCN(C)C)ccc2O[C@H]1CN(C)C(=O)Nc1cccc2ccccc12	9	4	-1	-1	nt
OC[C@H]1[C@@H]2c3ccccc3NC[C@@H]2N1Cc1ccccc1Cl	2	33*	4	1	nt
COc1ccc(CN(CCC(c2ccccc2)c2ccc(OC(C)C)cc2)C(=O)CCl)cc1OC (stereo unspecified)	nt	nt	5	nt	86*
COc1ccc2oc(C(=O)NCC(c3ccco3)N(C)C)c(C)c2c1 (stereo unspecified)	-1	10	35*	2	-7
C[C@H](CO)N1C[C@H](C)[C@H](CN(C)Cc2ccccc2)Oc2ccc(N(C)C)cc2C1=O	0	-3	-1	0	nt
C[C@@H]1CN([C@@H](C)CO)C(=O)Cc2cc(NC(=O)Nc3ccc(C(F)(F)F)cc3)ccc2O[C@H]1CN(C)S(=O)(=O)c1ccccc1	2	5	1	0	nt
CN1C(=O)c2cc(NC(=O)NC3CCCC3)ccc2OC[C@H]2O[C@H](CC(=O)NC3CCC3)CC[C@@H]21	-7	61*	-1	0	nt
C[C@@H]1CCCCO[C@H](CN(C)Cc2ccc(C(F)(F)F)cc2)[C@H](C)CN([C@H](C)CO)C(=O)c2cc(NC(=O)c3ccccc3)ccc2O1	-1	6	0	2	nt
